Results filed as inconclusive are left out. Active and inactive are the calls of the source. Unless noted, calls follow the shape of the dose curve; as a rule, active = well fitted curve in the direction sought with a large enough effect; inconclusive = small, poorly fitted or top-dose-only effect, or another doubt; inactive = no such curve, though single readings can be large; an effect the other way counts as inactive or inconclusive.
Columns and labels:
[1] = biological target: DNA repair nuclease/redox regulator APEX1 (Homo sapiens) (UniProt P27695); experiment: qHTS Validation Assay for Inhibitors of the Human Apurinic/apyrimidinic Endonuclease 1 (APE1) (AID 1705;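 also: TAMRA fluorescence gain over two minutes as APE1 cuts a quenched THF abasic duplex; % is scaled to controls: 0 for no effect and ±100 for the full control effect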); settings: purified APE1 endonuclease activity, fluorescence, titration; series mostly up to 57.1 µM
How it was run: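 Endonuclease activity of human APE1 is followed as dequenching when the enzyme incises a tetrahydrofuran abasic site in a short duplex labelled 5'-TAMRA/3'-BHQ-2 (50 nM final), after 15 min enzyme–compound preincubation at room temperature.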

[2] = biological target: Endonuclease 4 (Escherichia coli (strain K12)) (UniProt P0A6C1); experiment: Counterscreen for APE1 Inhibitors: qHTS Validation Assay for Inhibitors of Endonuclease IV (AID 1708); also: % is scaled to controls: 0 for no effect and ±100 for the full control effect; settings: E. coli endonuclease IV, DNA cleavage fluorescence; series mostly up to 57.1 µM
How it was run: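 2 nM enzyme was preincubated with compounds for 15 min at room temperature in 50 mM Tris-HCl pH 7.5, 50 mM NaCl, 2 mM MgCl2, 1 mM DTT, 0.01% Tween-20. 50 nM THF-abasic TAMRA/BHQ-2 duplex substrate started the reaction.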

[3] = biological target: Ferritin light chain (Equus caballus) (UniProt P02791); experiment: qHTS Validation Assay for Identification of Novel General Anesthetics (AID 2323); settings: horse apoferritin, anesthetic-site fluorescent probe displacement; series mostly up to 76.9 µM; also: % is scaled to controls: 0 for no effect and ±100 for the full control effect
How it was run: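 Apoferritin from horse spleen (10 uM) was mixed with 1-aminoanthracene at 50% saturation in PBS, then compounds were added. After 10 min at room temperature, fluorescence was read (ex 380 nm, em 535 nm) and normalized to free-probe and complex controls.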

[4] = biological target: ATP-dependent DNA helicase Q1 (Homo sapiens) (UniProt P46063); experiment: qHTS Validation Assay for Inhibitors of RecQ-Like Dna Helicase 1 (RECQ1) (AID 2353); settings: recombinant RECQ1 helicase DNA unwinding assay; series mostly up to 25.6 µM;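 also: plate controls were DMSO vehicle for no effect and enzyme-free control for full effect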
ATP-dependent DNA helicase Q1 (Homo sapiens), sequence (P46063 whole entry, looked up): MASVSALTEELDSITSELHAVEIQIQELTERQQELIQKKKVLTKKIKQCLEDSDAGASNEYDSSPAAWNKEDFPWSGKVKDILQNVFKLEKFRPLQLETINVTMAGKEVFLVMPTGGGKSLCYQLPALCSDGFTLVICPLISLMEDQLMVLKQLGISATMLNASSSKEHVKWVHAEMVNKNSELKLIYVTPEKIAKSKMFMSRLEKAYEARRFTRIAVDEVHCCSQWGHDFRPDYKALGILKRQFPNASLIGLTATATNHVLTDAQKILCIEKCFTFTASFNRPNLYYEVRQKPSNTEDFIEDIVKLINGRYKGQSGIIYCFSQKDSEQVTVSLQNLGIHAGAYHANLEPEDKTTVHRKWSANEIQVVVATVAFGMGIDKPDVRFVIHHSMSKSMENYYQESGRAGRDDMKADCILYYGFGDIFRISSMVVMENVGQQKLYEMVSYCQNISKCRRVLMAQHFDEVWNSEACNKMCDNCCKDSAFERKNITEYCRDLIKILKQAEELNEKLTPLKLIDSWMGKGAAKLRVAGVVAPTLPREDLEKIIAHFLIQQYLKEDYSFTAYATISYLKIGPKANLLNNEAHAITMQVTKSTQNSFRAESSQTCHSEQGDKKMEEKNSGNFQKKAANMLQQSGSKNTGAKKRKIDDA
How it was run: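 50 nM RECQ1T1 preincubated 15 min with compound in Tris pH 8.0 buffer with MgCl2, DTT, Tween-20 and 2.5 ug/ml poly(dI-dC); started with 200 nM TAMRA/BHQ-2 forked duplex and 2 mM ATP. Unwinding read as fluorescence (525/598 nm), two reads 2 h apart.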

[5] = biological target: RecQ-like DNA helicase BLM (Homo sapiens) (UniProt P54132); experiment: qHTS Validation Assay for Inhibitors of Bloom's syndrome helicase (BLM) (AID 2364); settings: BLM helicase DNA unwinding, fluorescence, in vitro; series mostly up to 57.1 µM;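 also: plate controls were DMSO vehicle for no effect and enzyme-free control for full effect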
RecQ-like DNA helicase BLM (Homo sapiens), sequence (P54132 whole entry, looked up): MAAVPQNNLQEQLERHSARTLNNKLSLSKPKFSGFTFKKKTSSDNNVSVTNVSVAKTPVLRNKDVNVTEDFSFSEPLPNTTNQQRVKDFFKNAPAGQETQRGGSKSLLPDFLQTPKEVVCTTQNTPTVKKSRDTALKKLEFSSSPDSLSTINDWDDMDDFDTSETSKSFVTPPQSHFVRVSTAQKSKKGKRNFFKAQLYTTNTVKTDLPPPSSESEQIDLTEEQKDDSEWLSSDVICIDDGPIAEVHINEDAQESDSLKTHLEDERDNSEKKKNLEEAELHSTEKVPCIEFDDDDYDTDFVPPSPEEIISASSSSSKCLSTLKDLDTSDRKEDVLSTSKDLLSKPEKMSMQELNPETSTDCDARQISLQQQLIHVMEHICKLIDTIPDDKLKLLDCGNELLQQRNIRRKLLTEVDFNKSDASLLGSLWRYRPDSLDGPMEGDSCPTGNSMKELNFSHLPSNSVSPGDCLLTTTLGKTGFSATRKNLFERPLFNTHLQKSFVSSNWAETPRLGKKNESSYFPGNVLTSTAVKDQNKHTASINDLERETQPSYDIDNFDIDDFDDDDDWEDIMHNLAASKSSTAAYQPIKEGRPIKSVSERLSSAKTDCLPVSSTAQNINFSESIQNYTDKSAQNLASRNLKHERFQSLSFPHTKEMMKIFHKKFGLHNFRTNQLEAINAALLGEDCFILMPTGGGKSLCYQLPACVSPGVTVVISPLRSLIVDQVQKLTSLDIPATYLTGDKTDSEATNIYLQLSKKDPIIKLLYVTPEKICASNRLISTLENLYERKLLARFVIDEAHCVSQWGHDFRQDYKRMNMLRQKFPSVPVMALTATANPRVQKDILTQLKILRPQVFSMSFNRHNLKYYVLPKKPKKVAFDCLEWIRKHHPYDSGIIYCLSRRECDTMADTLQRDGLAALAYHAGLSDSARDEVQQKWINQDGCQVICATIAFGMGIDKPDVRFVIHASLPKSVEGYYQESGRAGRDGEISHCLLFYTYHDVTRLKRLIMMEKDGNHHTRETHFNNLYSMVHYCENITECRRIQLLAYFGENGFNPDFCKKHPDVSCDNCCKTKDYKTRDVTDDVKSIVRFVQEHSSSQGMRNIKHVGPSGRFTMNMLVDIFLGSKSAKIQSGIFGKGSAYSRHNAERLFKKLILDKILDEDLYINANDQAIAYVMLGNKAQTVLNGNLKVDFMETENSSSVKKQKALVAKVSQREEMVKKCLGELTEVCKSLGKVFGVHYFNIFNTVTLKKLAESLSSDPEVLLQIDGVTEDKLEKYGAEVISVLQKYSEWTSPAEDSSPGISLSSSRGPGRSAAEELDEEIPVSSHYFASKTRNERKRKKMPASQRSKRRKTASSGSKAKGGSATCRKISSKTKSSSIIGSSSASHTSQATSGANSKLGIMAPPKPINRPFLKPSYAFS
How it was run: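 BLM 50 nM in 25 mM Tris-HCl pH 8.0, 5 mM NaCl, 2 mM MgCl2, 1 mM DTT, 0.01% Tween-20, 2.5 ug/ml poly(dI-dC); 15 min cpd preinc, RT. Start: 200 nM forked DNA + 2 mM ATP (final). TAMRA read, 2 reads 2 h apart.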

[6] = Validation screen for small molecules that induce DNA re-replication in MCF 10A normal breast cells (AID 463097); settings: MCF 10A cells, DNA re-replication phenotype imaging; series mostly up to 46.1 µM; also: 0% is about no effect; nearly all actives have a fitted effect of over 60% in size
How it was run: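 DNA re-replication was detected as a rise in nuclei with elevated Hoechst fluorescence after a 48 hr compound exposure of MCF 10A cells at 37 C.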

[7] = Quantitative high throughput screen for delayed death inhibitors of the malarial parasite plastid, 96 hour incubation (AID 488745); settings: Plasmodium falciparum growth; series mostly up to 28.7 µM; also: % is scaled to controls: 0 for no effect and ±100 for the full control effect; nearly all actives have a fitted effect of over 70% in size
How it was run: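 P. falciparum carrying an integrated firefly luciferase reporter, grown in erythrocytes (2% hematocrit, 0.1% parasitemia final) in RPMI 1640/0.5% Albumax, was exposed to compound for 96 h (two generations) at 37 C, 5% CO2. Luminescence decrease indicated growth inhibition.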

[8] = Quantitative high throughput screen for delayed death inhibitors of the malarial parasite plastid, 48 hour incubation (AID 488752); settings: Plasmodium falciparum growth; series mostly up to 28.7 µM; also: % is scaled to controls: 0 for no effect and ±100 for the full control effect; nearly all actives have a fitted effect of over 65% in size
How it was run: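 Erythrocytes infected with P. falciparum carrying an integrated firefly luciferase reporter (2% hematocrit, 0.1% parasitemia final) were exposed to compounds in RPMI 1640/0.5% Albumax for 48 h at 37 C, 5% CO2. Growth inhibition was scored as reduced luminescence.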

[9] = biological target: M-phase phosphoprotein 8 (Homo sapiens) (UniProt Q99549); experiment: qHTS Validation Assay for Inhibitors for MPP8 Chromodomain Interactions with Methylated Histone Tails (AID 488949); settings: AlphaScreen MPP8 binding to H3K9me3 peptide; series mostly up to 114 µM;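 also: AlphaScreen signal from MPP8 chromodomain bound to biotinylated H3K9me3 peptide; top concentration of the series differs between compounds; % is scaled to controls: 0 for no effect and ±100 for the full control effect; nearly all actives have a fitted effect of over 55% in size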
M-phase phosphoprotein 8 (Homo sapiens), sequence (Q99549 whole entry, looked up): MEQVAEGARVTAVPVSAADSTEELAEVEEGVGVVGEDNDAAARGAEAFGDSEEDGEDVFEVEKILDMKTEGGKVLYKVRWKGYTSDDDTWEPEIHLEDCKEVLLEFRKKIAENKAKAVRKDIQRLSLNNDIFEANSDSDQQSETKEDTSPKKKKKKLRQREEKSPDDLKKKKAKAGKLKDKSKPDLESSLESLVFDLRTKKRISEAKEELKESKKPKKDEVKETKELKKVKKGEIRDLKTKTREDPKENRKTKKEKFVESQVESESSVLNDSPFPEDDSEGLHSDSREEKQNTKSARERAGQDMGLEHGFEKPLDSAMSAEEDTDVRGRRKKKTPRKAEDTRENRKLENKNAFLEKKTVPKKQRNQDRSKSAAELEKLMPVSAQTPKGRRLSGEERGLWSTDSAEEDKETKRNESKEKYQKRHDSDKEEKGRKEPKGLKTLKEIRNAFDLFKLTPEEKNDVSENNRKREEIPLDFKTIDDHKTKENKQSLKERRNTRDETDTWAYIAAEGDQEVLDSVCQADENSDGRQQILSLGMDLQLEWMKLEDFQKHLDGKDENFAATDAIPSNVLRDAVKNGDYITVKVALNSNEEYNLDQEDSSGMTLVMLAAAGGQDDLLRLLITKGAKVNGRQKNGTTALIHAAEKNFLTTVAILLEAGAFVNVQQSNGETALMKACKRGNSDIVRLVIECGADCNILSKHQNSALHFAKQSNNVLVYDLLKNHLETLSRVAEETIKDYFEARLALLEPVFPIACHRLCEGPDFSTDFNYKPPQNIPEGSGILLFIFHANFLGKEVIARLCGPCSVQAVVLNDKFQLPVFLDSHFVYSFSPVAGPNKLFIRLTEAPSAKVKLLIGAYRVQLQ
How it was run: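 Disruption of the preformed MPP8–trimethyl-H3K9 peptide complex (both 50 nM, 30 min, RT) is measured after 30 min compound exposure, using AlphaScreen proximity beads; aurintricarboxylic acid titration serves as plate control.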

[10] = biological target: Transient receptor potential cation channel subfamily V member 1 (Homo sapiens) (UniProt Q8NER1); experiment: HTS Assay for Compounds that Act as Enhancers of the Vanilloid Receptor 1 (AID 488979); settings: TRPV1-expressing cells, enhancer of channel activity; series mostly up to 41.7 µM; also: 0% is about no effect
How it was run: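 TRPV1-expressing cells loaded with Fluo-8 calcium dye; compounds added and calcium influx read kinetically for 3 min (agonist phase), then capsaicin at EC20 added and read 2 min more for enhancement. Fluorescence ex 480/em 520 nm.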

[11] = biological target: Thyrotropin receptor (Homo sapiens) (UniProt P16473); experiment: qHTS Assay for Antagonists of the Thyroid Stimulating Hormone Receptor (AID 488980); settings: TSHR-expressing cells, cAMP antagonist read-out; series mostly up to 57.5 µM; also: 0% is about no effect
Thyrotropin receptor (Homo sapiens), sequence (P16473 whole entry, looked up): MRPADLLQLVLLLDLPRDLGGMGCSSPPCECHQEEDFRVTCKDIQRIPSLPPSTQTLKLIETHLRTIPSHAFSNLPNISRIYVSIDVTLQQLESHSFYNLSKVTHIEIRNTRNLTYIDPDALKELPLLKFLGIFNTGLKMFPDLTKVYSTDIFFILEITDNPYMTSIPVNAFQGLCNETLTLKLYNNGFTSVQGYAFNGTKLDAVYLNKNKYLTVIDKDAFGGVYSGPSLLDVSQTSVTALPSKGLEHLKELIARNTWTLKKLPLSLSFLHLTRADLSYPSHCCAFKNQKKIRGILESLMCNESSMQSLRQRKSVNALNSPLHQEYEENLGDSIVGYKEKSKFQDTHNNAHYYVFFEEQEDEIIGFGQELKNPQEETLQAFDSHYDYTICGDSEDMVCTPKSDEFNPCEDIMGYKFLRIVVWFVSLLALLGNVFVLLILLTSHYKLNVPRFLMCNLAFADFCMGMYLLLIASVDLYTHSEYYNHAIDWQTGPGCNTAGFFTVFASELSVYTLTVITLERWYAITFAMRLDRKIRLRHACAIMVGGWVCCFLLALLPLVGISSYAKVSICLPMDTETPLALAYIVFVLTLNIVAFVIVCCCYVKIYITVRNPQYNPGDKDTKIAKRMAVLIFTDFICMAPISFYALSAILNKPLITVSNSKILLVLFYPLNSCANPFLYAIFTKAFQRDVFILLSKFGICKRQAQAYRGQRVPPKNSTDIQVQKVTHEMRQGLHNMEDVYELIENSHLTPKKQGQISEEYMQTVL
How it was run: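 Cells expressing human TSHR (HEK293) are dispensed in HBSS/HEPES containing 70 uM RO 20-1724, compound is added, then TSH at EC80 (4 nM final). Antibody in lysis buffer follows, 30 minutes at room temperature before HTRF detection.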

[12] = biological target: Thyrotropin-releasing hormone receptor (Homo sapiens) (UniProt P34981); experiment: qHTS for Small Molecule Agonists and Allosteric Enhancers of Human TRH Receptor: Validation Screen for Agonists (AID 493127;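 active = calcium activation more than 3 SD above the typical response in the agonist read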;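 also: intracellular calcium rise by fluo-8 fluorescence before TRH EC20 addition; 0% is about no effect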); settings: TRH receptor agonist cell assay; at 2 µM; active compounds read high
Thyrotropin-releasing hormone receptor (Homo sapiens), sequence (P34981 whole entry, looked up): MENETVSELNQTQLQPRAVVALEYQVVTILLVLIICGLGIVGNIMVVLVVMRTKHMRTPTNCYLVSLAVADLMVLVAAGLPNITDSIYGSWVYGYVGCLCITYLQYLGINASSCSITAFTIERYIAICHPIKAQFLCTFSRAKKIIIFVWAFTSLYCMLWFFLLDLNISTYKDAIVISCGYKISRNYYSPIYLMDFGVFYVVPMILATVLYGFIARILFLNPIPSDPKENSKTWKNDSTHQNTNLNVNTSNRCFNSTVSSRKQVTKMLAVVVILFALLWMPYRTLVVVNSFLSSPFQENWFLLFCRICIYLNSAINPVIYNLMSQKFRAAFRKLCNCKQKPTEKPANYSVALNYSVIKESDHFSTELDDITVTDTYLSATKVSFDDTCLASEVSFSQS
How it was run: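 TRHR-expressing cells were plated overnight in serum-containing medium, then loaded with fluo-8 calcium dye at room temperature for 30 min–1.5 h. After a 10 s baseline, compound was pin-transferred and calcium fluorescence (ex 480/em 530) read kinetically for agonist response.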

[13] = biological target: Galactokinase (Homo sapiens) (UniProt P51570); experiment: qHTS Validation Assay for Inhibitors of Human Galactokinase (GALK) (AID 493189); settings: purified human GALK enzyme activity, qHTS 7-point titration; series mostly up to 57.5 µM; also: 0% is about no effect
How it was run: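 Compounds were pin-transferred into ATP buffer, then GALK-galactose mix was added (final 5 nM enzyme, 100 uM galactose, 35 uM ATP). After 1 h at room temperature, remaining ATP was measured luminescently.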

[14] = Validation screen for small molecules that induce DNA re-replication in SW480 colon adenocarcinoma cells (AID 504364); settings: DNA re-replication phenotype (high-content imaging); series mostly up to 46.1 µM; also: 0% is about no effect
How it was run: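 SW480 cells seeded at 250 per well were exposed to compound or DMSO for 48 hr at 37 C, 5% CO2, then stained with Hoechst for 40 min. DNA content per nucleus was imaged (405 nm ex, 500-530 nm em).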

[15] = biological target: Dual specificity protein kinase CLK4 (Homo sapiens) (UniProt Q9HAZ1); experiment: qHTS Assay for Inhibitors of CDC-like Kinase 4 (Kinase-Glo Assay) (AID 1770); settings: recombinant Clk4, Kinase-Glo ATP depletion luminescence; series mostly up to 66.7 µM; also: % is scaled to controls: 0 for no effect and ±100 for the full control effect; nearly all actives have a fitted effect of over 65% in size
Dual specificity protein kinase CLK4 (Homo sapiens), sequence (Q9HAZ1 whole entry, looked up): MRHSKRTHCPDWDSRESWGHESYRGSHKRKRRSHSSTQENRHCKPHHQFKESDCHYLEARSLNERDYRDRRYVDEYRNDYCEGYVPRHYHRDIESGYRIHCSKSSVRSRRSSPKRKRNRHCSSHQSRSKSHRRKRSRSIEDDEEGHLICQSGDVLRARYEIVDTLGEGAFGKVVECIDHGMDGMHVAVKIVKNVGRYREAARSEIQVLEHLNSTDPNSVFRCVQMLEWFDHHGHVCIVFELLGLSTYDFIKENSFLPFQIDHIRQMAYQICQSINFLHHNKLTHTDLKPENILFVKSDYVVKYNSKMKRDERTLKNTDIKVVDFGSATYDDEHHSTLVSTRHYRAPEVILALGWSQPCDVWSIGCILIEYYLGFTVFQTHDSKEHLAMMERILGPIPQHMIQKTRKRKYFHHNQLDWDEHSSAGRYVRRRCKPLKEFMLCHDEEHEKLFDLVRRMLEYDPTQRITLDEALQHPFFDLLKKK
How it was run: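 Inhibition was judged from remaining ATP, measured by Ultra-Glo luciferase bioluminescence after Clk4 (25 nM) had acted on RS peptide at 1 uM ATP for 4.5 hours, room temperature.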

[16] = biological target: Dual specificity protein kinase CLK4 (Homo sapiens) (UniProt Q9HAZ1); experiment: qHTS Assay for Inhibitors of CDC-like Kinase 4 (ADP-FP Assay) (AID 1795); settings: Transcreener ADP fluorescence polarization; series mostly up to 50 µM;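 also: recombinant human CLK4 phosphorylating RS repeat peptide at 1 µM ATP; % is scaled to controls: 0 for no effect and ±100 for the full control effect; nearly all actives have a fitted effect of over 60% in size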
How it was run: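 Inhibition of ADP formation by 6.25 nM Clk4 is measured using 1 uM ATP and 100 uM RS repeat peptide over one hour. Produced ADP displaces a fluorescent tracer from antibody, lowering polarization.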

[17] = Primary qHTS for small molecule stabilizers of the endoplasmic reticulum resident proteome: Secreted ER Calcium Modulated Protein (SERCaMP) assay (AID 1508630); settings: SH-SY5Y GLuc-SERCaMP (Gaussia luciferase released on ER calcium loss) secretion, thapsigargin, luminescence; series mostly up to 38.4 µM; also: % is scaled to controls: 0 for no effect and ±100 for the full control effect
How it was run: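 GLuc-SERCaMP-expressing SH-SY5Y cells, pretreated 16 h with compound, are challenged with thapsigargin to empty ER calcium stores; after 4 h, coelenterazine is added directly to the medium and luminescence is imaged.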

[18] = biological target: Rap guanine nucleotide exchange factor 3 (Homo sapiens) (UniProt O95398); experiment: Confirmatory qHTS for antagonist of cAMP-regulated guanine nucleotide exchange factor 3 (EPAC1) (AID 1645880); settings: EPAC1 Rap1B-BODIPY-GDP exchange, fluorescence; series mostly up to 115 µM;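 also: plate controls were DMSO only for no effect and full effect of the ATA control for full effect; nearly all actives have a fitted effect of over 55% in size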
How it was run: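 Nucleotide exchange uses 100 nM EPAC1, 250 nM RAP1B-BODIPY-GDP and 50 uM GDP, with compounds in a concentration-titration series. After 5 min at room temperature, fluorescence (480 nm ex/540 nm em) is read every 5 min for 30 min. Data are normalized to control ATA and DMSO.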

[19] = biological target: Peroxisome proliferator-activated receptor delta (Homo sapiens) (UniProt Q03181); experiment: qHTS assay for small molecule antagonists of peroxisome proliferator-activated receptor delta signaling (AID 588535; active = well fitted inhibition curve with a large enough effect in the signal ratio, with a control signal flat, not every such curve was filed as active; the % refers to the signal ratio); settings: HEK293T PPARd-UAS-bla, beta-lactamase FRET ratio, 18 h; series mostly up to 76.7 µM
Peroxisome proliferator-activated receptor delta (Homo sapiens), sequence (Q03181 whole entry, looked up): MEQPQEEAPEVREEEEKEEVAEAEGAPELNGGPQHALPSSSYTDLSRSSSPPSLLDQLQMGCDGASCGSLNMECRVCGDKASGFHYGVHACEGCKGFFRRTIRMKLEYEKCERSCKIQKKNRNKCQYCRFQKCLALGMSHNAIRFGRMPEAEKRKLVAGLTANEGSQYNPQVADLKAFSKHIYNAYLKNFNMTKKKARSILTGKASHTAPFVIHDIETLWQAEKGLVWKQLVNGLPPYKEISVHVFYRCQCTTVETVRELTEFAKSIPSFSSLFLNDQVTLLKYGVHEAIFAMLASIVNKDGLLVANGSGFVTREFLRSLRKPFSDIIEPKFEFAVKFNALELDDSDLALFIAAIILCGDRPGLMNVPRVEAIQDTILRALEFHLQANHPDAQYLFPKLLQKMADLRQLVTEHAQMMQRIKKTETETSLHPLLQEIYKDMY
How it was run: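 GeneBLAzer PPAR-delta-UAS-bla HEK293T cells in medium with 2% charcoal/dextran FBS were preincubated 5 hrs at 37 C, then given compounds, incubated 18 hrs at 37 C, and read by CCF4 beta-lactamase fluorescence; IC50 from Hill fits.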

[20] = qHTS Assay for Identification of Small Molecule Antagonists for NFkB Signaling Pathway (AID 895; active = well fitted inhibition curve with a large enough effect in the signal ratio, with a control signal flat, not every such curve was filed as active; the % refers to the signal ratio; also: % is scaled to controls: 0 for no effect and ±100 for the full control effect); settings: NFkB beta-lactamase reporter cells, FRET ratio 460/530; series mostly up to 38.3 µM
How it was run: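 NFkB-bla ME-180 cervical carcinoma cells with beta-lactamase reporter under NFkB response element; compounds added, then TNF alpha at 10 pM final (EC50), 5 h at 37 C. LiveBLAzer substrate 2 h, room temperature; emission 460/530 nm at 405 nm excitation.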

C[C@]12CC[C@H](O)CC1=CCC1C2CC[C@]2(C)C(=O)CC[C@@H]12 (some centres not stated)
inactive: Potency [1] | Potency [2] | Potency [3] | outcome [4] | outcome [5] | Potency [6] | Potency [7] | Potency [8] | Potency [9] | outcome [10] | outcome [11] | activation [12] 0.438% | outcome [13] | outcome [14]

Clc1ccccc1-c1cncnc1NCCc1cnc[nH]1
inactive: outcome [15] | outcome [16] | outcome [17]

O=C1c2ccccc2-c2cccc3cccc1c23
inactive: Potency [18]

ClC1=C(Cl)C2(Cl)C3C(Cl)C=CC3C1(Cl)C2(Cl)Cl (configuration not stated)
inactive: Potency [19]

COC(=O)NC(=S)Nc1ccccc1NC(=S)NC(=O)OC
inactive: Potency [19]

COc1ccc(OC)c([C@H](O)[C@H](C)N)c1
inactive: Potency [20]

C#CCN(C)[C@@H](C)Cc1ccccc1
inactive: Potency [20]

Source: PubChem BioAssay (NCATS)
